Rab9 prom act: Rab9 promoter activation. Potency, µM (doses to about 9.22 µM), for the others: top-dose activation, negative = inhibition, usual class: activators. AID 485297. Huh7 Rab9 promoter-luciferase reporter, luminescence, 24 h. actives 2.8% (n = 320,000); note: % of control where 0% means no effect; nearly all actives have a fitted effect of over 60% in size
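Stable Rab9-luc Huh7, 1500 cells/well, 2 h settle; cmpd in DMSO, 24 h, 37 °C/5% CO2; luciferase reagent 10 min RT; luminescence.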
NPC1 promoter act: activates the NPC1 promoter. Huh7 NPC1 promoter luciferase reporter, 24 h. Potency, µM (highest dose often 9.22 µM), without a hit: at the highest dose activation, actives largely listed as activators. actives 2.4% (n = 320,000); note: % of control where 0% means no effect; nearly all actives have a fitted effect of over 60% in size
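Stable NPC1-promoter luciferase Huh7 line; cpd (DMSO) 24 h, 37 °C, 5% CO2; Amplite luciferase reagent 10 min RT; luminescence readout. qHTS format.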
ELG1 genotoxic: inducers of genotoxicity in HEK293T ELG1-luciferase cells. HEK293T ELG1-luciferase reporter, luminescence, 16 h. AID 504466. Potency, µM (titrated, usually from 46 µM), inactives show top-dose activity change, positive = activation, most hits filed as activators. actives 1.3% (n = 330,000); note: % of control where 0% means no effect; nearly all actives have a fitted effect of over 60% in size
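Genotoxic stress is detected as increased luminescence from luciferase-tagged ELG1 in HEK293T cells, measured with ONE-Glo after a 16 hr treatment at 37 °C.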
SMN2 splice enh: enhancers of SMN2 splice variant expression; actives 2.8% (n = 210,000); HEK293 SMN2-luciferase splicing reporter, luminescence, 30-36 h; AID 1458; Potency, µM (top dose mostly 46.1 µM), for inactives: at the top dose activity change, positive = activation, actives largely listed as activators; note: % of control where 0% means no effect; nearly all actives have a fitted effect of over 55% in size
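qHTS luciferase splicing reporter: luminescence rises when SMN2 exon 7 is included in transfected HEK293 cells. Compound exposure lasted 30-36 h at 37C, with 4.5 mM final sodium butyrate as control, followed by a ONE-Glo read.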
KinaseGlo FLuc: Kinase-Glo luciferase inhibition (counter-screen); Q27757; Kinase-Glo luciferase, ATP luminescence, 8 min; Potency, µM (highest dose often 38.3 µM), for the others: at the highest dose activity change, negative = inhibition, most hits filed as inhibitors; actives 0.28% (n = 200,000); AID 1379; note: % is set by controls: 0 for no effect and ±100 for the full control effect; nearly all actives have a fitted effect of over 60% in size
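Substrate mix (final 50 mM imidazole pH 7.2, 50 mM KCl, 7 mM MgCl2, 10 uM ATP, 0.01% Tween 20, 0.05% BSA) plus pin-tool compound, then Kinase-Glo detection mix; 8 min ambient, luminescence read.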
FLuc counter: firefly luciferase modulation, counter-screen for miR-21 project; actives 6.9% (n = 360,000); purified FLuc, Km substrates, luminescence inhibition; P08659; Potency, µM (series often up to 57.5 µM), for inactives: at the highest dose activity change, negative = inhibition, most hits filed as inhibitors;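 note: plate controls were vehicle for no effect and reference inhibitor for full effect; nearly all actives have a fitted effect of over 55% in size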
Target sequence (P08659 whole entry, looked up): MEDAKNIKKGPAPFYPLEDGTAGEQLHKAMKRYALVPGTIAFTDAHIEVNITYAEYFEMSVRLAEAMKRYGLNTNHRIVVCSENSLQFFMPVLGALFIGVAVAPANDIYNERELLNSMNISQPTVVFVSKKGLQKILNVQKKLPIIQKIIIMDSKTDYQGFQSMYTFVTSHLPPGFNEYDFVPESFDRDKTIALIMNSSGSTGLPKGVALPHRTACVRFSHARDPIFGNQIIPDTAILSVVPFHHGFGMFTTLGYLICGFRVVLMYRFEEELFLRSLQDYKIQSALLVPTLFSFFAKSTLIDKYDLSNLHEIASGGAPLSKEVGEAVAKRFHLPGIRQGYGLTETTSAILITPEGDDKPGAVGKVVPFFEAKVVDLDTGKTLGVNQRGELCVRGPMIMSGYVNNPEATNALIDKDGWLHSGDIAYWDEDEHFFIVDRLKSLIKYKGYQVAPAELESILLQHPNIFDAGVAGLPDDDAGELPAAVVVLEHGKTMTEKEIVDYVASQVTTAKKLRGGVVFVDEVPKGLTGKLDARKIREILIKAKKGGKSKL
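Purified P. pyralis luciferase (10nM final) with 10uM D-luciferin and 10uM ATP (Km levels) in 50mM Tris acetate pH 7.5, 10mM Mg acetate, 0.01% Tween-20, 0.05% BSA; qHTS 6-point titration, ~60 µM downward; luminescence read.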
* hit, by the source's call; [ ] = another dose, or the depositor's remark. Only some compounds are listed: those with a hit (about 7.3% of all), similar ones and a draw of the others. Calls come from the whole dose curve; as a rule, active = well fitted curve in the direction sought with a large enough effect; inconclusive = small, poorly fitted or top-dose-only effect, or another doubt; inactive = no such curve, though single readings can be large; an effect the other way counts as inactive or inconclusive. Potency is the fitted concentration of half-maximal effect.

CCOC(=O)c1sc(NC(=O)c2cc3c(s2)CCC(C)C3)nc1C (stereo not given) was read as Rab9 prom act -30%, NPC1 promoter act -35%, ELG1 genotoxic 10µM*, SMN2 splice enh 7%, KinaseGlo FLuc -2% and FLuc counter 4.8µM*.
For Cc1ccc(S(=O)(=O)/C(C#N)=C/c2c[nH]c3ccccc23)cc1 the results were Rab9 prom act -7%, NPC1 promoter act -1%, ELG1 genotoxic -5%, SMN2 splice enh -6%, KinaseGlo FLuc -4% and FLuc counter 1%.
`Cc1cccc(NCc2nc3ccccc3n2Cc2ccccc2)c1` gave Rab9 prom act 4%, NPC1 promoter act 12%, ELG1 genotoxic 15%, SMN2 splice enh 1%, KinaseGlo FLuc -5% and FLuc counter 24µM*.
`COc1cc2c(cc1NC(=O)c1cccnc1)oc1ccccc12` gave Rab9 prom act inconclusive, NPC1 promoter act inconclusive, ELG1 genotoxic inconclusive, SMN2 splice enh inconclusive, KinaseGlo FLuc -3% and FLuc counter 15µM*.
For O=C(O)c1cc(N/N=C/c2ccc(N3CCOCC3)s2)ccc1Cl the results were Rab9 prom act 3.2µM*, NPC1 promoter act inconclusive, ELG1 genotoxic inconclusive, SMN2 splice enh inconclusive, KinaseGlo FLuc -6% and FLuc counter 7.6µM*.
`Cn1c2ccccc2c2cc(/C=N/NC(=O)c3ccccc3F)ccc21` gave Rab9 prom act 13%, NPC1 promoter act -10%, ELG1 genotoxic -11% and FLuc counter 7.6µM*.
`Brc1ccccc1Cn1cnc2ccccc21` gave Rab9 prom act -2%, NPC1 promoter act -1%, ELG1 genotoxic -1% and FLuc counter 2%.
`CSc1ncccc1C(=O)OCC(=O)NC(N)=O` gave Rab9 prom act -8%, NPC1 promoter act 7%, ELG1 genotoxic 4%, SMN2 splice enh 7%, KinaseGlo FLuc -4% and FLuc counter -2%.
Screening CCc1cccc(NC(=O)CSc2nc3ccccc3nc2N2CCCCC2)c1 returned SMN2 splice enh 0.5µM* and FLuc counter -1%.
`N#Cc1cc(-c2ccccc2)nnc1Oc1ccccc1` gave Rab9 prom act -10%, NPC1 promoter act -8%, ELG1 genotoxic -4%, SMN2 splice enh -49%, KinaseGlo FLuc 0% and FLuc counter -4%.
`Cc1ccc(/C=C2/SC(=S)N(CCCC(=O)Nc3cc([N+](=O)[O-])ccc3O)C2=O)cc1` gave Rab9 prom act -19%, NPC1 promoter act 16%, ELG1 genotoxic -9% and FLuc counter inconclusive.
COc1ccc(/C=N/Nc2nc(Nc3ccccc3)nc(N3CCCCC3)n2)c(OC)c1 was read as Rab9 prom act -3%, NPC1 promoter act -2%, ELG1 genotoxic -2%, SMN2 splice enh -21%, KinaseGlo FLuc 0% and FLuc counter 6.7µM*.
`CC(=O)C(C)Oc1ccc2c3c(c(=O)oc2c1)CCCC3` (stereo not given) gave Rab9 prom act 24%, NPC1 promoter act 22%, ELG1 genotoxic inconclusive, SMN2 splice enh -4%, KinaseGlo FLuc 3% and FLuc counter 15µM*.
For O=C(NNC(=O)c1cc2ccccc2o1)c1ccc(Cl)cc1 the results were Rab9 prom act 1%, NPC1 promoter act 1%, ELG1 genotoxic 1% and FLuc counter 2%.
Screening CCOC(=O)c1sc(NC(=O)Nc2ccc(F)cc2)nc1C returned Rab9 prom act 1.3µM*, NPC1 promoter act 1.6µM*, ELG1 genotoxic inconclusive, SMN2 splice enh 1.3µM*, KinaseGlo FLuc -2% and FLuc counter 1.5µM*.
Screening O=c1oc2cc(O)ccc2cc1-c1ccccc1 returned Rab9 prom act 4%, NPC1 promoter act inconclusive, ELG1 genotoxic inconclusive and FLuc counter 24µM*.
Cc1cc(C)nc(N2CCC(C(=O)NNC(=O)Cc3ccccc3)CC2)n1 was read as Rab9 prom act -1%, NPC1 promoter act 0%, ELG1 genotoxic 0% and FLuc counter 0%.
`CC(C)(C)c1ccc(-c2noc(CCC(=O)NCC3CCCO3)n2)cc1` (stereo not given) gave Rab9 prom act -20%, NPC1 promoter act -15%, ELG1 genotoxic 14%, SMN2 splice enh -58%, KinaseGlo FLuc -2% and FLuc counter 1.9µM*.
For CCOc1ccc(NC(=O)N(C2CCCCC2)C(C)c2ccncc2)cc1 (stereo not given) the results were Rab9 prom act -1%, NPC1 promoter act 3%, ELG1 genotoxic 2%, SMN2 splice enh -5%, KinaseGlo FLuc -5% and FLuc counter -12%.
CC(=O)Nc1ccc(NC(=O)[C@@H]2CCCC[C@@H]2C(=O)O)cc1 was read as Rab9 prom act -4%, NPC1 promoter act 2%, ELG1 genotoxic 1%, SMN2 splice enh -32%, KinaseGlo FLuc -1% and FLuc counter -1%.
`Cc1nc(OCC(C)C)c2sc3nc4c(cc3c2n1)COC(C)(C)C4` gave Rab9 prom act 1.4µM*, NPC1 promoter act 1.8µM*, ELG1 genotoxic inconclusive and FLuc counter 9.5µM*.
`CC(C)COc1ccc(-c2nn(-c3ccccc3)cc2CO)cc1` gave Rab9 prom act -5%, NPC1 promoter act 0%, ELG1 genotoxic 0% and FLuc counter inconclusive.
COc1cc(C(C(=O)NC2CCCC2)N(C(=O)c2snc(C(N)=O)c2N)C2CCCC2)cc(OC)c1OC (stereo not given) was read as Rab9 prom act -3%, NPC1 promoter act -4%, ELG1 genotoxic 1% and FLuc counter 0%.
Screening Cc1nn(C)cc1C(C(=O)NC1CCCCC1)N(C(=O)Cc1cccs1)c1ccc(C(C)C)cc1 (stereo not given) returned Rab9 prom act 0%, NPC1 promoter act 0%, ELG1 genotoxic 1%, SMN2 splice enh -37%, KinaseGlo FLuc -4% and FLuc counter 5%.
For CCCC(c1nnnn1CCOC)N1CCN(c2cccc(OC)c2)CC1 (stereo not given) the results were Rab9 prom act 5%, NPC1 promoter act 0%, ELG1 genotoxic 0% and FLuc counter -2%.
Screening COc1ccc(NS(=O)(=O)c2cccc(C(=O)NCC(c3ccc(F)cc3)N3CCOCC3)c2)cc1 (stereo not given) returned Rab9 prom act -7%, NPC1 promoter act -5%, ELG1 genotoxic -6% and FLuc counter -17%.
CC(C)OC(=O)c1cc2ccccc2oc1=O was read as Rab9 prom act 0%, NPC1 promoter act -2%, ELG1 genotoxic 0%, SMN2 splice enh -1%, KinaseGlo FLuc -7% and FLuc counter -9%.
Screening Cc1ccc2nc(Cl)c(C3CC(c4cccs4)=NN3C(=O)CCCC(=O)O)cc2c1 (stereo not given) returned Rab9 prom act -2%, NPC1 promoter act 0%, ELG1 genotoxic 7%, SMN2 splice enh -4%, KinaseGlo FLuc -1% and FLuc counter -2%.
For Cc1oc(-c2ccccc2)cc1C(=O)Nc1ccccc1 the results were Rab9 prom act -1%, NPC1 promoter act 10%, ELG1 genotoxic -1%, SMN2 splice enh 29%, KinaseGlo FLuc -3% and FLuc counter -16%.
Screening NC(=O)c1c(NC(=O)c2ccccc2)sc2c1CCc1ccccc1-2 returned Rab9 prom act 3.5µM*, NPC1 promoter act 4.5µM*, ELG1 genotoxic 6.5µM*, SMN2 splice enh inconclusive, KinaseGlo FLuc -9% and FLuc counter 2.1µM*.
